We go through 51 compounds from PubChem BioAssay AID504333 (National Center for Advancing Translational Sciences (NCATS), 2011).

Among all 360,000 compounds or so, about 16,000 (4.4%) were called active. Where a call stands in place of a potency, no number is given. Inconclusive results (about 9%) are left out. This is one part of a sample in which actives are shown more often than they occur. The call rests on the fitted dose curve; in most records, active means well fitted inhibition curve with a large enough effect; inconclusive means small, poorly fitted or top-dose-only effect; inactive means no such curve, though single readings can be large or run the other way.
Potency means the concentration at half of the fitted maximal effect.

Bromodomain adjacent to zinc finger domain protein 2B (Homo sapiens), sequence (Q9UIF8 whole entry, looked up, the tested form may be a part): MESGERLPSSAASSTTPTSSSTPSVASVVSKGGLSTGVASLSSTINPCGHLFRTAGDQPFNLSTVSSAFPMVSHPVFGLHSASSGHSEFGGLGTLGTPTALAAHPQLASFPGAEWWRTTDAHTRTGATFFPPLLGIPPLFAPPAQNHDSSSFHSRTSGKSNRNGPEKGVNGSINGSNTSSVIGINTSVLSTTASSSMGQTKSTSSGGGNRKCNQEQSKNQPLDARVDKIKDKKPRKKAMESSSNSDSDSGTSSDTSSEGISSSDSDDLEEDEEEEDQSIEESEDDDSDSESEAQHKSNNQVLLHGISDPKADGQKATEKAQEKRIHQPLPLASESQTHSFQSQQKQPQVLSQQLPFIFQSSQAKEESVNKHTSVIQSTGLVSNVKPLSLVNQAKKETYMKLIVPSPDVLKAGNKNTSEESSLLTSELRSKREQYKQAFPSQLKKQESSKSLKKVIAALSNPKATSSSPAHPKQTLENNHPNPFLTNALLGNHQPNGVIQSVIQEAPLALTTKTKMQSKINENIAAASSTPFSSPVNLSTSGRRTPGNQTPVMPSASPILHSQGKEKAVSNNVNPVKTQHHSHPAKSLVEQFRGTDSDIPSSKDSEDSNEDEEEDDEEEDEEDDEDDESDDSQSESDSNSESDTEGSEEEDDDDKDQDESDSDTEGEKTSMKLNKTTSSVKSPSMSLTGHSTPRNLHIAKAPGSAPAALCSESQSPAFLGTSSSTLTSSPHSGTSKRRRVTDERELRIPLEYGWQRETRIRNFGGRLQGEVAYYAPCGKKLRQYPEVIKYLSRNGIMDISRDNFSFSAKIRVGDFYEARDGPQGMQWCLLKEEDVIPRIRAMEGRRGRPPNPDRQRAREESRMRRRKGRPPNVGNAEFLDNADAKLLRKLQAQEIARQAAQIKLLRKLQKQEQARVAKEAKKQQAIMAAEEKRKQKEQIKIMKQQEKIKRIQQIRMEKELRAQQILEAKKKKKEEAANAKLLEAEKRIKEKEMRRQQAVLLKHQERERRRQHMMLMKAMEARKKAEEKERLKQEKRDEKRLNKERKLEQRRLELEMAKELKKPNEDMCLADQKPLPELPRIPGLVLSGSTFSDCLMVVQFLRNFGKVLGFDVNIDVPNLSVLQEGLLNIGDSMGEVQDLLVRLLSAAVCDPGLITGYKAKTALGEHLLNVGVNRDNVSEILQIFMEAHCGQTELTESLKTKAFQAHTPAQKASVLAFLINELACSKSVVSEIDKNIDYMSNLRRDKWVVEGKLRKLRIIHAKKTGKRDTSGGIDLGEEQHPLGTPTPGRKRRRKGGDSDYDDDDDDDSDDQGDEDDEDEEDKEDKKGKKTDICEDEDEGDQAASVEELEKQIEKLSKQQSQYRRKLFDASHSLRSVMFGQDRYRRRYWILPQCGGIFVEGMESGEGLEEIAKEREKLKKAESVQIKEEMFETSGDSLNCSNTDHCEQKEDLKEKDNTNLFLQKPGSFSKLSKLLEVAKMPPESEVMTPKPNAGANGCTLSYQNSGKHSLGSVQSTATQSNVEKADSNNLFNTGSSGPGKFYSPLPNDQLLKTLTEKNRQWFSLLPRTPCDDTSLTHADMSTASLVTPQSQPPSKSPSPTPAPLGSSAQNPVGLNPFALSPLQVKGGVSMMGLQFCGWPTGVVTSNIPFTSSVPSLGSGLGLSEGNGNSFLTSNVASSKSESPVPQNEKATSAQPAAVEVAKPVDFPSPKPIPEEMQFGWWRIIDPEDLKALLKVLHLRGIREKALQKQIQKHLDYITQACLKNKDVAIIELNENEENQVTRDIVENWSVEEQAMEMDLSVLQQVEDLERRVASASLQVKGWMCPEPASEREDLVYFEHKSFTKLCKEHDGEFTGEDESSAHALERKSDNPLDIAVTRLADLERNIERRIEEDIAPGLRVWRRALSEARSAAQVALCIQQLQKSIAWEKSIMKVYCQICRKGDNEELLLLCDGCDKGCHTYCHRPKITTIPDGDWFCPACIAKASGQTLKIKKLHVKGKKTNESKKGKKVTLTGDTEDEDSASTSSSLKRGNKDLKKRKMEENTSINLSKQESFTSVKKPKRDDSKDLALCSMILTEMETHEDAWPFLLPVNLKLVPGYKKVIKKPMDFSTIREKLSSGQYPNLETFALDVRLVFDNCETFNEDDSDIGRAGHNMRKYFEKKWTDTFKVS

In this test the target is Bromodomain adjacent to zinc finger domain protein 2B (Homo sapiens) (UniProt Q9UIF8). Nature of the test: qHTS Assay for Inhibitors of BAZ2B. Further: nearly all actives have a fitted effect of over 60% in size. The note with it: AlphaScreen BAZ2B-H3K14Ac peptide displacement; series mostly up to 114 µM. The text has this:
BAZ2B (bromodomain adjacent to zinc finger domain, 2B) belongs to a family of ubiquitously expressed bromodomain containing proteins, which biological function has not yet been elucidated. […] The interaction of BAZ2B with ISWI mediated by the BAZ1 motif has recently been described. […] The protocol is based on the AlphaScreen (PerkinElmer) displacement assay developed by NCGC [5], but uses the peptide ligand Biot-H3K14Ac, a high affinity binding partner for BAZ2B, in an AlphaScreen format. Although AlphaScreen has significant advantages with its utility in a variety of epigenetic target assays, the primary screening data provided in this deposition should be used with caution due to the prevalence of screening artifacts. The top compound concentration tested was 110uM in this assay, which increases number of actives and potential artifacts. An AlphaScreen counterscreen is highly recommended to be run against any putative actives to eliminate non-specific artifacts. Alternatively, one can use other AlphaScreen assays in PubChem to filter out promiscuous hits. Eberharter, A. et al. ACF1 improves the effectiveness of nucleosome mobilization by ISWI through PHD-histone contacts. The EMBO journal 23, 4029-4039. 2004. PMID: 15457208 [2] Jones, M.H. et al. A novel family of bromodomain genes. Genomics 63, 40-45. 2000. PMID: 10662543 [3] Yasgar, et al. Compound Management for Quantitative High-Throughput Screening. JALA. 2008 Apr;13(2):79-89. PMID: 18496600 [4] Inglese, et al. Quantitative high-throughput screening: a titration-based approach that efficiently identifies biological activities in large chemical libraries. Proc Natl Acad Sci. 1;103(31):11473-8. 2006. PMID: 16864780 [5] Quinn et al. A chemiluminescence-based method for identification of histone lysine methyltransferase inhibitors. Mol Biosyst 6(5): 782-8. 2010. PMID: 20567762 [6] Baell,Holloway. New substructure filters for removal of pan assay interference compounds (PAINS) from screening libraries and for their exclusion in bioassays. J Med Chem. 53(7):2719-40. 2010. PMID: 20131845 NIH Molecular Libraries Probe Production Network [MLPCN] NIH Chemical Genomics Center [NCGC] Structural Genomics Consortium (SGC) NIH Grant: 5U54 MH084681-02
To each well of a 1,536w plate, 2ul of BAZ2B protein (final 50nM) and 1ul biotinylated histone peptide acetylated at Lys14 [b-H3(5-23)K14Ac] (final 50nM) were added in 1x PBS buffer, pH 7.4, containing 0.01% Tween-20, using a nanoliter dispenser. Formation of a protein-peptide complex proceeded at room temperature for 30 min. A Kalypsys pin-tool was employed to transfer 23 nL of library compound solution in DMSO to each well. Following a 30 min incubation of the protein-peptide complex with compounds at room temperature, a mixture of 40 ug/mL each streptavidin-coated donor and nickel chelate acceptor AlphaScreen beads (final 10 ug/mL) were added in a 1ul dispense for a final volume of 4ul. A brief centrifugation followed (1000rpm, 1 min) and were then incubated protected from the light for 20 min at room temperature. Plates were read on an EnVision multilabel plate reader using the 1,536 plate HTS AlphaScreen aperture (excitation time 80 ms, measurement time 240 ms).
(In general: qHTS replaces the single test concentration by a dilution series.)
Regarding `c1ccc(CSc2nnc(-c3ccco3)c(-c3ccco3)n2)cc1`, the Potency was 20 µM (active).

As to `COc1ccc(C(=O)COC(=O)c2ccc([N+](=O)[O-])s2)cc1OC`, the Potency entry was “inactive”.

Take `C#CCOCCOCCOCCNc1nc(N2CCN(C(=O)[C@H](Cc3ccc(O)cc3)n3cc(C(N)CC(C)C)nn3)CC2)nc(N2CCN(C(=O)[C@H](CCC(=O)O)n3cc(C(N)[C@H](C)CC)nn3)CC2)n1` (stereo partly specified): the Potency is 70.8 µM (active).

For `Cc1ccc(-c2nc(CS(=O)(=O)CC(=O)NCc3ccccc3Cl)c(C)o2)cc1`, the Potency result was “inactive”.

On to `O=C(NC(=S)Nc1ccccc1C(=O)O)c1ccc(-c2ccc(Br)cc2)o1`, for which the Potency was 44.7 µM (active).

Turning to `Cc1ccc(OCCCC(=O)Nc2ccc(N3CCOCC3)cc2)cc1`, the Potency result is “inactive”.

For the compound `CCc1ccccc1N(C)C(=O)C1CCCN(c2ncnc3onc(-c4ccc(F)cc4)c23)C1` (stereo unspecified), the Potency entry was “inactive”.

Turning to `CCC(=O)N1c2ccccc2CC1C(=O)N1CCN(c2ccccc2F)CC1` (stereo unspecified), the Potency entry was “inactive”.

As for `COc1ccc(C(=O)c2c(C)c(CCC#N)n3ccccc23)c(OC)c1`, the Potency result was “inactive”.

With `COC(=O)c1cc(NC(=O)CN2CCN(C(C)=O)CC2)cc(C(=O)OC)c1`, the Potency entry is “inactive”.

Regarding `Cc1ccc(OCCCC(=O)Nc2ccc(S(=O)(=O)Nc3cc(C)nc(C)n3)cc2)cc1`, the Potency result is “inactive”.

As to `Cc1ccc(-n2c(=O)c3cccnc3n2CC(=O)NCc2ccc(F)cc2)cc1C`, the Potency entry was “inactive”.

As to `Cc1cc2nc(-c3ccc(NC(=O)c4cc5ccccc5o4)cc3)oc2cc1C`, the Potency result is “inactive”.

Take `O=C(NCc1ccc(F)cc1)c1ccc2nc(N3CCCCC3)sc2c1`: the Potency result was “inactive”.

`CSc1ccccc1NC(=O)CCS(=O)(=O)c1nc(-c2cccs2)cc(C(F)(F)F)n1`: the Potency result is “inactive”.

Regarding `O=C(NCCCn1ccnc1)c1cc2c(s1)CCCC2`, the Potency was 56.2 µM (active).

With `CCCCS(=O)(=O)c1oc(-c2cccs2)nc1S(=O)(=O)c1ccccc1`, the Potency result is “inactive”.

On to `COc1ccc(C(=O)CSc2c(C(C)C)cnc3c2c(=O)n(C)c(=O)n3C)cc1`, for which the Potency entry is “inactive”.

In the case of `COc1ccc(CCNc2nc(-c3ccc(Cl)cc3)cc(C(F)(F)F)n2)cc1OC`, the Potency entry was “inactive”.

As for `Cc1cc(C=O)c(C)n1-c1ccc(NC2CCCCC2)c([N+](=O)[O-])c1`, the Potency was 10 µM (active).

As to `CCc1nn(CC(=O)Nc2cc(C)cc(C)c2)c(=O)c2cc3sccc3n12`, the Potency entry is “inactive”.

For `Cc1nnc(N/N=C/c2ccccn2)[nH]c1=O`, the Potency was 39.8 µM (active).

Regarding `COc1cccc(NC(=O)c2ccc3c(SCC(=O)O)c4c(nc3c2)CCCC4)c1`, the Potency result was “inactive”.

`Cc1ccc(-n2nc(C)c3c(C)cc(=O)n(CC(=O)Nc4ccc(C(C)C)cc4)c32)cc1`: the Potency entry was “inactive”.

`CCc1ccc(-n2nnc(-c3nc(-c4ccccc4)no3)c2C)cc1`: the Potency result is “inactive”.

Take `Cc1cc(C(=O)OCC(=O)NCc2ccco2)c(C)n1-c1ccccc1`: the Potency result was “inactive”.

For the compound `COc1cccc(NC(=O)NCCN2CCCCC2)c1`, the Potency result was “inactive”.

With `Cc1ccc(F)cc1NC(=O)CCSc1nc(-c2ccco2)cc(C(F)(F)F)n1`, the Potency entry is “inactive”.

On to `O=C(O)c1ccc2c(c1)N(Cc1ccc(F)cc1)C(=O)c1ccccc1S2=O` (stereo unspecified), for which the Potency result is “inactive”.

For the compound `Cc1ccc(S(=O)(=O)NCc2nc3nc(C)cc(C)n3n2)cc1`, the Potency result was “inactive”.

For the compound `O=C1OC(c2ccc(Cl)cc2)=N/C1=C\c1cccnc1`, the Potency result was “inactive”.

In the case of `Cc1cccc(NC(=S)NCc2ccc3[nH]c4c(c3c2)CCCC4)c1`, the Potency was 39.8 µM (active).

Take `O=C(NCCCc1ccccc1)C(=O)c1c[nH]c2ccccc12`: the Potency entry was “inactive”.

On to `Cc1ccc(NC(=O)CC2S/C(=N/N=C3\CCCc4ccccc43)NC2=O)cc1` (stereo unspecified), for which the Potency entry is “inactive”.

Consider `CCc1ccc(NC(=O)c2nn(-c3ccc(C)cc3)c(=O)n(C)c2=O)cc1`, for which the Potency entry was “inactive”.

Turning to `COc1ccc(CCNC(=O)c2cc3cccc4c3n2CC(C)S4)c(OC)c1OC` (stereo unspecified), the Potency entry is “inactive”.

As to `Cc1cc(C(=O)CSc2nc(N)cc(=O)[nH]2)c(C)n1Cc1ccco1`, the Potency result is “inactive”.

As to `COc1cc(-c2nnc(NC(=O)C3=COCCO3)o2)cc(OC)c1OC`, the Potency is 39.8 µM (active).

As for `COc1ccc(-c2nc(CN3CCN(c4ncccn4)CC3)c(C)o2)cc1C`, the Potency result was “inactive”.

For the compound `CCN1CCN(Cc2c(O)ccc3oc(C)c(C(=O)Nc4ccc(C)cc4C)c23)CC1`, the Potency entry was “inactive”.

Regarding `COc1ccc(C(=O)Nc2cccc(C(=O)OCc3cc(=O)n4c5c(sc4n3)CCCC5)c2)cc1`, the Potency result is “inactive”.

For the compound `COCCNC(=S)N1CCN(C)CC1`, the Potency was 39.8 µM (active).

Take `O=C(CNC(=O)c1cccnc1)N/N=C/c1cccnc1`: the Potency entry is “inactive”.

On to `O=C(NCc1ccc(Cl)cc1)c1cc2c(nc3sccn32)s1`, for which the Potency entry was “inactive”.

Regarding `CC(C)C(=O)Nc1nc2c(s1)CC(C(C)(C)C)CC2` (stereo unspecified), the Potency result was “inactive”.

Consider `O=C(CNC(=O)C1COc2ccccc2O1)N/N=C/c1cc(Br)c(O)c(Br)c1` (stereo unspecified), for which the Potency result was “inactive”.

Consider `CCN(CC)CCOCCOc1ccc(Cl)c2ccccc12`, for which the Potency is 79.4 µM (active).

With `COc1ccc(CCNC(=O)CCCn2c(=O)c3ccccc3n(Cc3ccc(C)cc3)c2=O)cc1OC`, the Potency result is “inactive”.

`CC(=O)NCCC(=O)Nc1cc(S(=O)(=O)N2CCOCC2)ccc1N1CCOCC1`: the Potency result was “inactive”.

For `COc1ccc(NC(=O)Cn2c(=O)cc(C)c3c(C)nn(-c4cccc(Cl)c4C)c32)cc1OC`, the Potency result was “inactive”.

Regarding `O=C(NCc1ccccn1)c1ccc2nc(-c3ccco3)c(-c3ccco3)nc2c1`, the Potency is 11.2 µM (active).
